Sfp PPTase inh – inhibitors of Bacillus subtilis Sfp phosphopantetheinyl transferase | Biochemical Sfp PPTase activity, qHTS | Potency, µM, without a hit: largest response in the series, negative = inhibition, usual class: inhibitors | 310,000 tested, 3.5% active;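 further: the enzyme is Sfp with the accession as filed and its product quenches rhodamine fluorescence; potency means the concentration at half of the fitted maximal effect; 0% = enzyme reaction without inhibitor and -100% = no enzyme wells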
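Buffer: 50 mM Hepes-Na pH 7.6, 10 mM MgCl2, 0.01% Nonidet P-40, 0.01% BSA. Enzyme 15 nM, pre-exposed to compound 15 min; substrates then added and fluorescence change tracked over 30 min.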
G9a inh-1 – blocks human histone lysine methyltransferase G9a; Q96KQ7; 350,000 tested, 8.8% active; Potency, µM (highest dose often 102 µM), without a hit: at the highest dose activity, negative = inhibition, hits mostly inhibitors; G9a H3K9 monomethylation, AlphaScreen, 2 h; further: potency means the concentration at half of the fitted maximal effect; on the % scale 0 is the no-effect control and ±100 the full control effect; nearly all actives have a fitted effect of over 75% in size
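Quantitative HTS format: methyltransferase activity on a biotin-tagged H3K9 peptide is measured by AlphaScreen, using a rabbit anti-monomethyl-H3K9 antibody with streptavidin donor and anti-IgG acceptor beads. Final levels are 20 nM enzyme, 500 nM peptide, 20 uM SAM; 2 h RT.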
BAZ2B inh – BAZ2B (human) inhibition. Q9UIF8. AlphaScreen BAZ2B-H3K14Ac peptide displacement. Potency, µM (titrated, usually from 114 µM), without a hit: at the highest dose activity change, negative = inhibition, hits mostly inhibitors. 360,000 tested, 4.4% active. AID 504333; further: potency means the concentration at half of the fitted maximal effect; on the % scale 0 is the no-effect control and ±100 the full control effect; nearly all actives have a fitted effect of over 60% in size
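Complex of BAZ2B and biotin-H3K14Ac (50 nM apiece) forms over 30 min at RT, then faces library compounds up to 110 uM for another 30 min; AlphaScreen beads added, 20 min dark incubation, luminescence read.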
L3MBTL1 block – blocks human L3MBTL1. Potency, µM (top dose mostly 57.1 µM), inactives show at the highest dose activity, negative = inhibition, actives largely listed as inhibitors. Q9Y468. AID 485360. AlphaScreen L3MBTL1–H3K9me1 peptide binding. 230,000 tested, 0.66% active; further: potency means the concentration at half of the fitted maximal effect; on the % scale 0 is the no-effect control and ±100 the full control effect; nearly all actives have a fitted effect of over 60% in size
Target sequence (Q9Y468 whole entry, looked up): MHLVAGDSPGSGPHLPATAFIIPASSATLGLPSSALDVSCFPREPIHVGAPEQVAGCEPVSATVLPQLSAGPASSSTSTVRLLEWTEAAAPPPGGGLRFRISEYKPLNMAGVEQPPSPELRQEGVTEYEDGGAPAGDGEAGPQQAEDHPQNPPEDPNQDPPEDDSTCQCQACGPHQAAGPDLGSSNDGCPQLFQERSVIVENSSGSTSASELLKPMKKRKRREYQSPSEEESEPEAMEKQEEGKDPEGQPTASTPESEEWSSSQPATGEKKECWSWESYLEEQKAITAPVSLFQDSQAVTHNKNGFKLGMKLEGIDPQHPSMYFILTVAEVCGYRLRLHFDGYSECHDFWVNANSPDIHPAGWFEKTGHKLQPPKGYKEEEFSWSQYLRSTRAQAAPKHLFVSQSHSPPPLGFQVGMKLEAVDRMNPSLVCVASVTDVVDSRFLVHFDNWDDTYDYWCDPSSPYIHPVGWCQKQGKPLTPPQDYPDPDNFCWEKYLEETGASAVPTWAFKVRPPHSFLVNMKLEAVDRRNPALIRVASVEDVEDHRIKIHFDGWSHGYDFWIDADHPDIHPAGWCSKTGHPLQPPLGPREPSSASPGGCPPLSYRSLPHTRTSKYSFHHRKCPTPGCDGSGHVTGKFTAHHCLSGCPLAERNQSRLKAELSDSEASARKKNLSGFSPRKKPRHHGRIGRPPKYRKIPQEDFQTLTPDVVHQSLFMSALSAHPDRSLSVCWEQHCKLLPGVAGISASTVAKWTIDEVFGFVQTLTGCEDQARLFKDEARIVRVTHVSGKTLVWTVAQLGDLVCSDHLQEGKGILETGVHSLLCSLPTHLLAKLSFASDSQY
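Displacement of a biotinylated histone H3(1-15) peptide monomethylated at Lys9 (75 nM) from L3MBTL1 (50 nM) was measured by AlphaScreen after a 30 min room-temperature compound incubation; cefsulodin titration served as intraplate control.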
HP1b binding inh – inhibitors of HP1-beta chromodomain binding to methylated histone tails. P83916. AlphaScreen HP1-beta / biotin-H3K9me3 peptide binding. Potency, µM (doses to about 114 µM), inactives show at the top dose activity change, negative = inhibition, hits mostly inhibitors. 390,000 tested, 0.56% active; further: potency means the concentration at half of the fitted maximal effect; nearly all actives have a fitted effect of over 70% in size
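HP1-beta protein (50 nM final) preincubated 30 min at room temperature with biotinylated H3(1-18)K9me3 peptide (50 nM) in PBS pH 7.4, 0.01% Tween-20, then compound added for 30 min. AlphaScreen streptavidin donor/nickel chelate acceptor beads (10 ug/mL final), 30 min dark, luminescence read.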
JMJD2A Tudor – blocks the human JMJD2A Tudor domain; AID 504339; O75164; 390,000 tested, 4.4% active; Potency, µM (series often up to 114 µM), without a hit: at the top dose activity change, negative = inhibition, usual class: inhibitors; AlphaScreen JMJD2A-Tudor / H3K4me3 peptide binding; further: potency means the concentration at half of the fitted maximal effect; on the % scale 0 is the no-effect control and ±100 the full control effect; nearly all actives have a fitted effect of over 50% in size
JMJD2E inh-1 – blocks human JMJD2E demethylase activity; JMJD2E demethylase, FDH-coupled NADH fluorescence; shares compounds with BAZ2B inh; AID 493212; Potency, µM (series often up to 57 µM), for the others: at the highest dose activity, negative = inhibition, most hits filed as inhibitors; 130 tested, 89% active
JMJD2E inh-2 – JMJD2E (human) demethylase inhibition, confirmation | Potency, µM (top dose mostly 56.8 µM), for inactives: at the highest dose activity change, negative = inhibition, most hits filed as inhibitors | shares compounds with JMJD2A Tudor | Recombinant JMJD2E, FDH-coupled NADH fluorescence (FDH is formaldehyde dehydrogenase) | 140 tested, 93% active
FDH inh – blocks Pseudomonas putida formaldehyde dehydrogenase, flagging JMJD2E artifacts; AID 2680; FDH enzyme assay, NADH fluorescence kinetic; Potency, µM (doses to about 56.7 µM), inactives show at the highest dose activity, negative = inhibition, actives largely listed as inhibitors; 140 tested, 10% active; shares compounds with JMJD2A Tudor
JMJD2E MS inh – blocks demethylation by human JMJD2E in a MALDI-TOF-MS assay; shares compounds with JMJD2A Tudor; recombinant JMJD2E demethylation, MALDI-TOF-MS; Potency, µM, actives largely listed as inhibitors; 45 tested, 90% active; AID 2688;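 active means compounds whose IC50 for blocking JMJD2E demethylation is below 100 µM; inconclusive means dose dependent effect but IC50 above 100 µM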
G9a inh-2 – inhibits human G9a histone lysine methyltransferase, hit confirmation. 370 tested, 89% active. AID 588344. Potency, µM, usual class: inhibitors. shares compounds with JMJD2A Tudor. G9a H3K9 monomethylation, AlphaScreen, 2 h; further: potency means the concentration at half of the fitted maximal effect; nearly all actives have a fitted effect of over 65% in size
RGS4 confirm – confirmation of human RGS4 inhibitors; shares compounds with JMJD2A Tudor; 25 tested, 80% active; Potency, µM, usual class: inhibitors; RGS4 GAP activity, Transcreener GDP fluorescence polarization
Starred values were filed as active, the others as inactive; ? = inconclusive; nt = no result given; [ ] = dose if it differs, or a comment. Shown are actives, neighbours in structure and some others; about 12% of the full set was active somewhere. Unless noted, the call rests on the fitted dose curve; in most records, active means well fitted curve in the direction sought with a large enough effect; inconclusive means small, poorly fitted or top-dose-only effect, or another doubt; inactive means no such curve, though single readings can be large; an effect the other way counts as inactive or inconclusive.

SMILES	Sfp PPTase inh	G9a inh-1	BAZ2B inh	L3MBTL1 block	HP1b binding inh	JMJD2A Tudor	G9a inh-2	others
CNc1c(NS(=O)(=O)c2ccc(C3CCCCC3)cc2)c(=O)oc2ccccc12	-2%	5%	2%	nt	24%	-1%	nt
CCOC(=O)c1cnc(-n2nc(C)cc2C)nc1Nc1ccc(N(C)C)cc1	-12%	0.89µM*	1.8µM*	3.2µM*	?	1.1µM*	1.6*
CC1CN(Cc2c(O)ccc3c2oc(=O)c2ccccc23)CC(C)O1 (stereo not drawn)	79µM*	0.45µM*	4µM*	nt	?	10µM*	0.28*
COc1cc(NC(=O)CN2C(=O)C(=O)N(CC(C)C)C2=O)cc(OC)c1	nt	?	11%	-2%	5%	-3%	nt
CNc1ncncc1-c1ccccc1C(F)(F)F	?	?	nt	nt	nt	nt	nt	RGS4 confirm=27*
COC(CN(C(=O)CCl)C(C(=O)NC1CCCC(C)C1C)c1ccc(C)cc1)OC (stereo not drawn)	4%	50µM*	-14%	13%	21%	-25%	nt
COC(=O)c1cn[nH]c1NC(=S)Nc1ccc(C)cc1Cl	-13%	?	6%	4%	10%	-11%	nt
NCCCC[C@H](NC(=O)CNC(=O)[C@@H]1CCCN1C(=O)[C@H](Cc1ccc(O)cc1)NC(=O)CN)C(=O)N[C@@H](Cc1ccccc1)C(=O)O	4%	nt	nt	nt	nt	nt	nt
COc1cccc(-c2cncnc2NCc2cccnc2)c1	?	-6%[0.501 µM]	nt	nt	nt	nt	nt	RGS4 confirm=30*
COc1ccc(Cn2c(CCC(=O)Nc3ccc(OC)c(Cl)c3)nc3cccnc32)cc1	nt	-18%[59 µM]	-11%	nt	20%	3%	nt
CCN(C(=O)COC(=O)c1cc([N+](=O)[O-])ccc1N1CCOCC1)C1CCCCC1	nt	-45%	-31%	-13%	3%	-25%	nt
CC(C)COC(=O)N1CCCC1C(=O)Nc1nccs1 (stereo not drawn)	7%	?	-35%	nt	-2%	-14%	13*
Oc1ccc(CCc2ccccc2)c2cccnc12	nt	nt	nt	nt	nt	45µM*	nt	JMJD2E inh-1=7.1µM*;JMJD2E inh-2=9.1µM*;FDH inh=9%;JMJD2E MS inh=90*
COc1ccc(N2CCN(C(=O)CCc3c(C)nc4cc(-c5cccc(F)c5)nn4c3C)CC2)cc1	nt	-5%[59 µM]	-5%	nt	49%	-1%	nt
O=C(Cc1ccccc1)Nc1sc2c(c1C(=O)Nc1ccc(Cl)cc1)CCCC2	nt	0.32µM*	?	nt	?	?	1.8*
N#Cc1nc(/C=C/c2ccc(F)cc2)oc1N1CCCCCC1	nt	?	?	nt	?	-6%	nt
CCOC(=O)c1ccc(NC(=O)c2nc[nH]c2C(=O)N(CC)CC)cc1	20%	?	-2%	nt	37%	-25%	nt
CC(=O)Nc1ccc(NC(=O)c2ccc(-c3ccc([N+](=O)[O-])cc3)o2)cc1	-13%	nt	-11%	nt	11%	-10%	nt
Cc1cccc(NC(=O)c2sc3nc4c(cc3c2N)CN(Cc2ccccc2)CC4)c1	nt	-2%[59 µM]	-9%	nt	26%	5%	nt
C=CCOC(=O)C(=O)/C=C/c1ccc2c(c1)Cc1ccccc1-2	-25%	-10%[12.7 µM]	?	-9%	-5%	-31%	nt
CCN(c1ccc(NC(=O)COC(=O)c2ccc(S(=O)(=O)N3CCCC3)cc2)cc1)C(C)C	-6%	?	3%	nt	16%	-12%	2.2*
COc1ccc([N+](=O)[O-])cc1NC(=O)CSc1nc(C)cc(C)n1	22µM*	2.5µM*	-4%	-3%	18%	?	6.3*
Cc1ccc(-n2nc(-c3ccc(F)cc3)c3cnc4cc5c(cc4c32)OCO5)cc1C	nt	9%[59 µM]	nt	nt	20%	-20%	nt
O=C(O)c1ccc(/C=N/Nc2cccc(C(F)(F)F)c2)cc1	10%	?	?	-8%	5%	-23%	nt
Cc1oc2c(c1C(=O)Nc1ccc(Cl)cc1F)C1=NCCN1C=N2	nt	2%[59 µM]	-8%	nt	80%	-24%	nt
SMILES	Sfp PPTase inh	G9a inh-1	BAZ2B inh	L3MBTL1 block	HP1b binding inh	JMJD2A Tudor	G9a inh-2	others
CN1CCN(NC(=O)c2cc(-c3cccc(Cl)c3)nc3ccccc23)CC1	-9%	?	-18%	nt	7%	-18%	nt
CC(C)(C)C1CCc2c(sc(NC(=O)c3ccncc3)c2C(=O)Nc2ccccc2Cl)C1 (stereo not drawn)	nt	2.2µM*	-28%	nt	26%	?	?
CCN(CC)c1ccc(NC(=O)c2cc(OC)cc(OC)c2)c(C)c1	5%	2.5µM*	40µM*	-6%	-34%	?	3.2*
O=C(Nc1sc2c(c1C(=O)O)CCCC2)c1cccc(Cl)c1	-8%	-16%	-12%	nt	-7%	-25%	nt
CC(C)c1ccc(S(=O)(=O)N2CCN(CCC(=O)Nc3ccc(N(C)C)cc3)CC2)cc1	5%	1µM*	22µM*	-7%[11.4 µM]	?	35µM*	2*
COc1ccccc1C(=O)Nc1ccccc1SC(=O)c1ccccc1OC	?	3%	-5%	nt	46%	6%	nt
O=C(Nc1sc2c(c1C(=O)Nc1cccc(Cl)c1)CCCC2)c1cccs1	nt	1.6µM*	-35%	nt	-19%	71µM*	4.1*
CCNC(=S)NNC(=O)c1cccnc1	0%	25%[59 µM]	6%	9%	23%	-22%	nt
O=C1C=C(c2ccc(C(=O)O)c(Cl)c2)C[C@@H](c2ccc3c(c2)OCO3)C1	nt	nt	nt	-16%	20%	71µM*	nt
